# Data published in PubChem BioAssay AID1159580 (chemical genetic matrix, 2015).
# Out of some 5,500 compounds screened, about 2,000 (36%) were called active. About 18% were inconclusive and are not listed. The list shows a part of the results. Unmarked numbers belong to inactive results. Rule as the data show it: active = normalized growth mostly below about 0.91 (no sharp cut-off); inconclusive = no clear call, values can overlap the other calls; inactive = mostly above about 0.92.
# Experiment: chemical genetic growth profiling, strain panel (AID 1159580);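 also: tested at 20 µM; growth read once vehicle control cultures reached saturation at 30 °C; 1 = growth at the plate median or of vehicle wells; lower values mean less growth of the strain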
# Conditions: growth OD
# [1] = S. cerevisiae deletion strains, locus YAL013W, strain DEP1, hits give low values
# [2] = S. cerevisiae deletion strains, locus YBR229C, strain ROT2, hits give low values
# [3] = S. cerevisiae deletion strains, locus YDL101C, strain DUN1, hits give low values
# [4] = S. cerevisiae deletion strains, locus YDL134C, strain PPH21, hits give low values
# [5] = S. cerevisiae deletion strains, locus YDR150W, strain NUM1, hits give low values
# [6] = S. cerevisiae deletion strains, locus YEL061C, strain CIN8, hits give low values
# [7] = S. cerevisiae deletion strains, locus YGR078C, strain PAC10, hits give low values
# [8] = S. cerevisiae deletion strains, locus YHR030C, strain SLT2, hits give low values
# [9] = S. cerevisiae deletion strains, locus YHR087W, strain rtc3, hits give low values
# [10] = S. cerevisiae deletion strains, locus YJR043C, strain POL32, hits give low values
# [11] = S. cerevisiae deletion strains, locus YJR075W, strain HOC1, hits give low values
# [12] = S. cerevisiae deletion strains, locus YLR039C, strain RIC1, hits give low values
# [13] = S. cerevisiae deletion strains, locus YLR058C, strain SHM2 (second series), hits give low values
# [14] = S. cerevisiae deletion strains, locus YLR085C, strain ARP6, hits give low values
# [15] = S. cerevisiae deletion strains, locus YLR262C, strain YPT6, hits give low values
# [16] = S. cerevisiae deletion strains, locus YML094W, strain GIM5, hits give low values
# [17] = S. cerevisiae deletion strains, locus YMR219W, strain ESC1, hits give low values
# [18] = S. cerevisiae deletion strains, locus YMR263W, strain SAP30, hits give low values
# [19] = S. cerevisiae deletion strains, locus YNL153C, strain GIM3, hits give low values
# [20] = S. cerevisiae deletion strains, locus YNL298W, strain CLA4 (second series), hits give low values
# [21] = S. cerevisiae deletion strains, locus YNL322C, strain KRE1, hits give low values
# [22] = S. cerevisiae deletion strains, locus YNR030W, strain Alg12, hits give low values
# [23] = S. cerevisiae deletion strains, locus YOL006C, strain TOP1, hits give low values
# [24] = S. cerevisiae deletion strains, locus YPL055C, strain LGE1, hits give low values
# [25] = S. cerevisiae deletion strains, locus YPL241C, strain CIN2, hits give low values
# [26] = S. cerevisiae deletion strains, locus YPR135W, strain CTF4, hits give low values
# [27] = S. cerevisiae strains, strain wild type, hits give low values
# [28] = S. cerevisiae deletion strains, locus YMR307W, strain GAS1, hits give low values
smiles,measurement,setting,value
Cc1ccc(-c2csc(CC#N)n2)cc1C,normalized growth,[1],0.987
same,normalized growth,[2],0.961
same,normalized growth,"S. cerevisiae deletion strains, locus YCL061C, strain MRC1, hits give low values",0.912
same,normalized growth,[3],0.963
same,normalized growth,[4],0.977
same,normalized growth,[5],0.989
same,normalized growth,[6],0.951
same,normalized growth,[7],0.951
same,normalized growth,[8],0.716
same,normalized growth,[9],0.97
same,normalized growth,[10],0.97
same,normalized growth,[11],0.914
same,normalized growth,[12],0.774 (active)
same,normalized growth,[13],0.961
same,normalized growth,[14],0.823
same,normalized growth,[15],0.78 (active)
same,normalized growth,[16],0.944
same,normalized growth,[17],0.961
same,normalized growth,[18],0.974
same,normalized growth,[19],0.929
same,normalized growth,[20],0.882
same,normalized growth,[21],0.962
same,normalized growth,[22],0.962
same,normalized growth,[23],0.758
same,normalized growth,[24],0.946
same,normalized growth,[25],0.859
same,normalized growth,[26],0.801
same,normalized growth,[27],0.969
S=c1nc2[nH]c3ccccc3c2n[nH]1,normalized growth,[1],0.98
same,normalized growth,[2],0.982
same,normalized growth,[3],0.985
same,normalized growth,[4],0.973
same,normalized growth,[5],1.01
same,normalized growth,[6],1
same,normalized growth,[7],0.976
same,normalized growth,[8],0.962
same,normalized growth,[9],1.04
same,normalized growth,[10],0.974
same,normalized growth,[11],1
same,normalized growth,[12],0.996
same,normalized growth,[13],0.99
same,normalized growth,[14],0.927
same,normalized growth,[15],0.995
same,normalized growth,[16],0.978
same,normalized growth,[17],0.994
same,normalized growth,[18],1.03
same,normalized growth,[19],0.977
same,normalized growth,[20],0.944
same,normalized growth,[21],0.991
same,normalized growth,[22],0.972
same,normalized growth,[23],1
same,normalized growth,[24],1
same,normalized growth,[25],0.974
same,normalized growth,[26],0.916
same,normalized growth,[27],0.984
CNC(=O)[C@H]1O[C@@H](n2cnc3c(NCc4cccc(I)c4)ncnc32)C(O)[C@H]1O (stereo partly drawn),normalized growth,"S. cerevisiae deletion strains, locus YAL040C, strain CLN3, hits give low values",0.988
same,normalized growth,"S. cerevisiae deletion strains, locus YCL061C, strain MRC1 (second series), hits give low values",0.998
same,normalized growth,"S. cerevisiae deletion strains, locus YDR363W, strain ESC2, hits give low values",1.01
same,normalized growth,"S. cerevisiae deletion strains, locus YER002W, strain NOP16, hits give low values",0.993
same,normalized growth,[7],1.01
same,normalized growth,[18],0.999
same,normalized growth,[28],0.992
same,normalized growth,"S. cerevisiae deletion strains, locus YNL128W, strain TEP1, hits give low values",0.994
same,normalized growth,"S. cerevisiae deletion strains, locus YNL175C, strain NOP13, hits give low values",1.01
same,normalized growth,"S. cerevisiae deletion strains, locus YNL197C, strain WHI3, hits give low values",0.998
same,normalized growth,"S. cerevisiae deletion strains, locus YNL224C, strain SQS1, hits give low values",1.02
same,normalized growth,[21],0.992
same,normalized growth,"S. cerevisiae deletion strains, locus YOR083W, strain WHI5 (second series), hits give low values",0.991
same,normalized growth,[24],1.01
same,normalized growth,[25],1
O=C(O)c1cncc(C#Cc2ccccc2)c1,normalized growth,[1],0.982
same,normalized growth,[2],0.976
same,normalized growth,[3],0.991
same,normalized growth,[4],1.01
same,normalized growth,[5],1.01
same,normalized growth,[6],1
same,normalized growth,[7],0.957
same,normalized growth,"S. cerevisiae deletion strains, locus YGR229C, strain SMI1, hits give low values",0.957
same,normalized growth,[8],0.956
same,normalized growth,[9],1
same,normalized growth,[10],0.957
same,normalized growth,[11],0.961
same,normalized growth,[12],0.976
same,normalized growth,[13],0.949
same,normalized growth,[14],1.04
same,normalized growth,[15],0.996
same,normalized growth,[16],1.02
same,normalized growth,[17],0.972
same,normalized growth,[18],0.981
same,normalized growth,[28],1.03
same,normalized growth,[19],0.931
same,normalized growth,[20],0.991
same,normalized growth,[21],0.971
same,normalized growth,[22],0.989
same,normalized growth,[24],1
same,normalized growth,[25],1.01
same,normalized growth,[26],0.935
O=C(Nc1cccc(C(F)(F)F)c1)c1cncc(C#Cc2ccccc2)c1,normalized growth,"S. cerevisiae deletion strains, locus YAR019C, strain CDC15, hits give low values",0.971
same,normalized growth,"S. cerevisiae deletion strains, locus YBL105C, strain PKC1, hits give low values",0.98
same,normalized growth,"S. cerevisiae deletion strains, locus YBR135W, strain CKS1, hits give low values",0.983
same,normalized growth,"S. cerevisiae deletion strains, locus YBR136W, strain MEC1, hits give low values",0.982
same,normalized growth,"S. cerevisiae deletion strains, locus YBR160W, strain CDC28, hits give low values",0.983
same,normalized growth,"S. cerevisiae deletion strains, locus YDL017W, strain CDC7, hits give low values",0.983
same,normalized growth,"S. cerevisiae deletion strains, locus YDL028C, strain MPS1, hits give low values",0.978
same,normalized growth,[3],0.987
same,normalized growth,"S. cerevisiae deletion strains, locus YDL108W, strain KIN28, hits give low values",0.984
same,normalized growth,"S. cerevisiae deletion strains, locus YDL132W, strain cdc53, hits give low values",0.983
same,normalized growth,"S. cerevisiae deletion strains, locus YDL214C, strain PRR2, hits give low values",0.905
same,normalized growth,"S. cerevisiae deletion strains, locus YDR052C, strain DBF4, hits give low values",0.983
same,normalized growth,"S. cerevisiae deletion strains, locus YDR054C, strain cdc34, hits give low values",0.963
same,normalized growth,"S. cerevisiae deletion strains, locus YDR226W, strain ADK1, hits give low values",0.973
same,normalized growth,"S. cerevisiae deletion strains, locus YDR477W, strain SNF1, hits give low values",0.929
same,normalized growth,"S. cerevisiae deletion strains, locus YER123W, strain YCK3, hits give low values",0.809
same,normalized growth,"S. cerevisiae deletion strains, locus YER133W, strain GLC7, hits give low values",0.936
same,normalized growth,"S. cerevisiae deletion strains, locus YFL009W, strain cdc4, hits give low values",0.968
same,normalized growth,"S. cerevisiae deletion strains, locus YFL029C, strain CAK1, hits give low values",0.97
same,normalized growth,"S. cerevisiae deletion strains, locus YFR003C, strain YPI1, hits give low values",0.983
same,normalized growth,"S. cerevisiae deletion strains, locus YFR019W, strain FAB1, hits give low values",0.862
same,normalized growth,"S. cerevisiae deletion strains, locus YFR028C, strain CDC14, hits give low values",0.969
same,normalized growth,"S. cerevisiae deletion strains, locus YGR040W, strain KSS1, hits give low values",0.89
same,normalized growth,"S. cerevisiae deletion strains, locus YGR052W, strain FMP48, hits give low values",0.977
same,normalized growth,"S. cerevisiae deletion strains, locus YGR092W, strain DBF2, hits give low values",0.826
same,normalized growth,[8],0.847 (active)
same,normalized growth,"S. cerevisiae deletion strains, locus YHR079C, strain IRE1, hits give low values",0.854
same,normalized growth,"S. cerevisiae deletion strains, locus YHR082C, strain KSP1, hits give low values",0.905
same,normalized growth,"S. cerevisiae deletion strains, locus YHR205W, strain SCH9, hits give low values",0.776
same,normalized growth,"S. cerevisiae deletion strains, locus YIL147C, strain SLN1, hits give low values",0.98
same,normalized growth,"S. cerevisiae deletion strains, locus YJL095W, strain BCK1, hits give low values",0.903
same,normalized growth,"S. cerevisiae deletion strains, locus YJL128C, strain PBS2, hits give low values",0.978
same,normalized growth,"S. cerevisiae deletion strains, locus YJL157C, strain FAR1, hits give low values",0.878
same,normalized growth,"S. cerevisiae deletion strains, locus YJR016C, strain ILV3, hits give low values",0.983
same,normalized growth,"S. cerevisiae deletion strains, locus YJR066W, strain TOR1 (second series), hits give low values",0.905
same,normalized growth,"S. cerevisiae deletion strains, locus YJR066W, strain TOR1, hits give low values",0.865
same,normalized growth,"S. cerevisiae deletion strains, locus YKL048C, strain ELM1, hits give low values",0.877
same,normalized growth,"S. cerevisiae deletion strains, locus YKL067W, strain YNK1, hits give low values",0.901
same,normalized growth,"S. cerevisiae deletion strains, locus YKL101W, strain HSL1, hits give low values",0.883
same,normalized growth,"S. cerevisiae deletion strains, locus YKL193C, strain SDS22, hits give low values",0.982
same,normalized growth,"S. cerevisiae deletion strains, locus YKL203C, strain TOR2, hits give low values",0.937
same,normalized growth,"S. cerevisiae deletion strains, locus YLR113W, strain HOG1, hits give low values",0.902
same,normalized growth,"S. cerevisiae deletion strains, locus YLR133W, strain CKI1, hits give low values",0.868
same,normalized growth,"S. cerevisiae deletion strains, locus YLR403W, strain SFP1, hits give low values",0.843
same,normalized growth,"S. cerevisiae deletion strains, locus YML070W, strain DAK1, hits give low values",0.914
same,normalized growth,"S. cerevisiae deletion strains, locus YMR001C, strain CDC5, hits give low values",0.98
same,normalized growth,"S. cerevisiae deletion strains, locus YMR205C, strain PFK2 (second series), hits give low values",0.935
same,normalized growth,"S. cerevisiae deletion strains, locus YMR277W, strain FCP1, hits give low values",0.975
same,normalized growth,"S. cerevisiae deletion strains, locus YNL006W, strain LST8, hits give low values",0.981
same,normalized growth,"S. cerevisiae deletion strains, locus YNL020C, strain ARK1, hits give low values",0.853
same,normalized growth,"S. cerevisiae deletion strains, locus YNL161W, strain CBK1, hits give low values",0.985
same,normalized growth,"S. cerevisiae deletion strains, locus YNL183C, strain NPR1, hits give low values",0.919
same,normalized growth,"S. cerevisiae deletion strains, locus YNL207W, strain RIO2, hits give low values",0.99
same,normalized growth,"S. cerevisiae deletion strains, locus YNL222W, strain SSU72, hits give low values",0.978
same,normalized growth,"S. cerevisiae deletion strains, locus YNL307C, strain MCK1 (second series), hits give low values",0.77
same,normalized growth,"S. cerevisiae deletion strains, locus YOL078W, strain AVO1, hits give low values",0.977
same,normalized growth,"S. cerevisiae deletion strains, locus YOL136C, strain PFK27, hits give low values",0.899
same,normalized growth,"S. cerevisiae deletion strains, locus YOR061W, strain CKA2, hits give low values",0.875
same,normalized growth,"S. cerevisiae deletion strains, locus YOR119C, strain RIO1, hits give low values",0.977
same,normalized growth,"S. cerevisiae deletion strains, locus YOR231W, strain MKK1, hits give low values",0.915
same,normalized growth,"S. cerevisiae deletion strains, locus YOR329C, strain SCD5, hits give low values",0.981
same,normalized growth,"S. cerevisiae deletion strains, locus YPL031C, strain PHO85, hits give low values",0.916
same,normalized growth,"S. cerevisiae deletion strains, locus YPL153C, strain RAD53, hits give low values",0.921
same,normalized growth,"S. cerevisiae deletion strains, locus YPL204W, strain HRR25, hits give low values",0.883
same,normalized growth,"S. cerevisiae deletion strains, locus YPL209C, strain IPL1, hits give low values",0.988
same,normalized growth,"S. cerevisiae deletion strains, locus YPL256C, strain CLN2, hits give low values",0.897
same,normalized growth,"S. cerevisiae deletion strains, locus YPR025C, strain CCL1, hits give low values",0.977
same,normalized growth,"S. cerevisiae deletion strains, locus YPR106W, strain ISR1, hits give low values",0.977
same,normalized growth,"S. cerevisiae deletion strains, locus YPR111W, strain DBF20, hits give low values",0.964
same,normalized growth,"S. cerevisiae deletion strains, strain NNK1, hits give low values",0.974
same,normalized growth,"S. cerevisiae deletion strains, strain TSCII, hits give low values",0.989
